What was measured:
Experiment in all cases: PBM binding z-score (relative to random genomic background probes); higher = stronger binding; sequences stand for … in GC…GCGATTGACAGCGTAGAATGAAGG
[1] = system: RARb homodimer (NR concentration 270 nM)
Method in brief: (§1)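 For binding z-scores, the reference was random background probes on custom Agilent 4×180K protein-binding microarrays. These arrays were incubated 1 h with ligand-free nuclear receptor dimers in PBS pH 7.4, 2% milk, 0.02% Triton X-100, 1 mM DTT, 0.2 mg/mL BSA and 0.4 mg/ml salmon testes DNA. Fluorescence was scanned after antibody detection of each partner (one per run) and regression-normalized.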

[2] = system: RARg:RXRa (NR concentration 270 nM, RXRa partner concentration 90 nM)
Method in brief: as §1

[3] = system: RARg homodimer (NR concentration 270 nM)
Method in brief: as §1

[4] = system: RXRa DBDmut IVT, anti-RXR (DBD mutation: RXRa K156A/R161A, NR concentration 90 nM)
Method in brief: as §1

[5] = system: RXRa homodimer (NR concentration 180 nM)
Method in brief: as §1

[6] = system: THRa:RXRa (NR concentration 90 nM, RXRa partner concentration 90 nM)
Method in brief: as §1

[7] = system: THRa homodimer (NR concentration 90 nM)
Method in brief: as §1

[8] = system: VDR:RXRa (NR concentration 270 nM, RXRa partner concentration 90 nM)
Method in brief: as §1

[9] = system: VDR homodimer (NR concentration 270 nM)
Method in brief: as §1

| Sequence | PBM binding z-score [1] | PBM binding z-score [2] | PBM binding z-score [3] | PBM binding z-score [4] | PBM binding z-score [5] | PBM binding z-score [6] | PBM binding z-score [7] | PBM binding z-score [8] | PBM binding z-score [9] |
| --- | --- | --- | --- | --- | --- | --- | --- | --- | --- |
| TAGCCTATGTCATGCGGGCCAGTATAGTGTCGGC | -0.116 | -0.1 | -0.059 | -0.904 | 0.0276 | -0.313 | -0.992 | -0.45 | -0.661 |
| GGAACGAGGGAATTCGAGTTGATAGCATGGCGAT | -0.928 | -0.376 | -0.201 | -0.589 | -0.105 | 0.1 | -1.07 | -0.217 | -0.525 |
| CGAACTAGGTCAAGAACAGTGAATCTCCGCACGC | 2.48 | 3.31 | 4 | 1.65 | 2.36 | 2.33 | 0.755 | 1.04 | 0.197 |
| ACTATTAATTGAGACGAGGGCAACCGATAGGTTG | 1.56 | 0.73 | 0.967 | 0.688 | 0.753 | 1.33 | 1.03 | 0.764 | 1.64 |
| ACTACTTGGTCAGCTGAGGTCACACACAATTCGG | 4.44 | 4.3 | 4.38 | 1.76 | 4.45 | 5.04 | 5.43 | 4.74 | 3.73 |
| CCTACTGGGCCATTCAGAGGCCATTGATCATATG | 0.918 | 0.62 | 0.424 | -0.152 | -0.147 | 0.255 | -0.212 | -0.232 | -0.0106 |
| AATACAGGGTCAACGTAGGCCAGAGTACGCACAG | 3.8 | 6.08 | 5.84 | 3.18 | 6.81 | 4.35 | 1.24 | 5.06 | 3.28 |
| CCTGCTAGGTCATGATCAGCTAATCTACAGTATG | 2.57 | 3.89 | 4.57 | 1.65 | 2.85 | 2.75 | 0.661 | 1.41 | 0.00806 |
| ATACCAAGGTGATCGTGAGGTCGTTGAGACTAAC | 1.66 | 2.25 | 0.747 | 0.611 | 1.66 | 3.4 | 2.38 | 2.9 | 2.82 |
| AGTCATAGTTCATCTAGGTAACGTAAGATATGCT | 2.23 | 3.01 | 3.33 | 2.6 | 2.02 | 2.21 | 0.0435 | 2.54 | 2.02 |
| CATACAGGGTCAGCTAGGCCCGAGTAGGGACGGC | 3.14 | 4.41 | 4.89 | 1.18 | 4.55 | 3.14 | 0.566 | 2.63 | 0.91 |
| ACTATTAGGTGACTTAGGGCAACCGATACGACGC | 1.39 | 1.18 | 1.29 | 0.234 | 0.903 | 2.76 | 0.89 | 0.474 | -0.344 |
| TTACCAAGGGGAAAGGTCGTTGATGCACGCCTTG | 1.72 | 1.92 | 0.864 | 0.0883 | 2.86 | 1.4 | -0.14 | 1.98 | 1.52 |

Reference: the supplement of paper PMC6555819
